Source: PubChem BioAssay (NCATS)
“And” between values parts separate entries of the source, which are not always exact repeats. Equal entries are not always repeated. Records with an inconclusive call do not appear. The source made the active and inactive calls. Unless noted, calls come from the whole dose curve.

Key:
[1] = qHTS assay for small molecule agonists of retinoid X receptor alpha signaling (AID 588544); settings: HEK293T RXRa-UAS-bla, beta-lactamase reporter, 18 h; 530 nm emission;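 for activation: 0% = DMSO basal wells and 100% = reference agonist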
[2] = biological target: Retinoic acid receptor RXR-alpha (Homo sapiens) (UniProt P19793); experiment: as above; settings: HEK293T RXRa-UAS-bla, beta-lactamase reporter, 18 h; series mostly up to 76.7 µM
Chain of Retinoic acid receptor RXR-alpha (Homo sapiens) (P19793 whole entry, looked up): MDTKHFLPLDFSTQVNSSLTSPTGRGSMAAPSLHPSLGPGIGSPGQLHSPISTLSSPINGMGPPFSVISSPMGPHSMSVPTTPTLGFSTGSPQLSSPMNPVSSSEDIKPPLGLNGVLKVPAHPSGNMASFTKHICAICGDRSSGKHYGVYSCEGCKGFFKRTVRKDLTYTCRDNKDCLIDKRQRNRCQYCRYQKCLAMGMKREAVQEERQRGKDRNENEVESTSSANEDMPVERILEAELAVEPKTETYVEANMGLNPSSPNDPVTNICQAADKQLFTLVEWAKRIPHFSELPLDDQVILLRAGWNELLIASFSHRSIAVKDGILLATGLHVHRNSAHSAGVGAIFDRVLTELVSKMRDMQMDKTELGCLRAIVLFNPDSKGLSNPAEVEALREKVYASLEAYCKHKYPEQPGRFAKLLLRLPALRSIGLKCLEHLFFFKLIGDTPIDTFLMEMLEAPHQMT

[3] = biological target: Thyroid hormone receptor beta (Homo sapiens) (UniProt P10828); experiment: qHTS assay for small molecule agonists of thyroid hormone receptor beta signaling (AID 588545); settings: TR-UAS-bla GripTite HEK 293, beta-lactamase ratio, agonist mode, 18 h, percent of T3 response, DMSO as zero; series mostly up to 76.7 µM;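 note: 0% = DMSO only and 100% = 10 nM T3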
Chain of Thyroid hormone receptor beta (Homo sapiens) (P10828 whole entry, looked up): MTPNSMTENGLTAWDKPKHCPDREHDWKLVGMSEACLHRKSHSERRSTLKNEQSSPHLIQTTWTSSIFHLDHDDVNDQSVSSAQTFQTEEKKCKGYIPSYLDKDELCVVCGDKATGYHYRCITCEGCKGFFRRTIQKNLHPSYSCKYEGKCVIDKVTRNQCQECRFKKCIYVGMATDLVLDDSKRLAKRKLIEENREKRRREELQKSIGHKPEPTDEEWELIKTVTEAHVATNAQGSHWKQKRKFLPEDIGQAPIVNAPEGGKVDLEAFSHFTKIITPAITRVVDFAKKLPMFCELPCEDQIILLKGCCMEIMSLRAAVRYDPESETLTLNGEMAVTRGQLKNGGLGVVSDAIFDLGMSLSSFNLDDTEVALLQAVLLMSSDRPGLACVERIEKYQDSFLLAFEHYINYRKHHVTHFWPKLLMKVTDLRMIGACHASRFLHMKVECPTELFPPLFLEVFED
How it was run: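 Efficacy and EC50 values derive from Hill fits of qHTS titration data, normalized to 10 nM T3 and DMSO-only wells. HEK 293 reporter cells were stimulated for 18 hrs at 37 C, with beta-lactamase activity measured by CCF4 fluorescence.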

[4] = qHTS assay for small molecule antagonists of retinoid X receptor alpha signaling (AID 588546; active = well fitted inhibition curve with a large enough effect in the signal ratio, with a control signal flat, not every such curve was filed as active; the % refers to the signal ratio;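 note: cells stimulated with 9-cis-retinoic acid as agonist; % is set by controls: 0 for no effect and ±100 for the full control effect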); settings: HEK293T RXRa-UAS-bla, beta-lactamase ratio, antagonist mode; measured here: W530 green channel, cytotoxicity proxy
How it was run: (§1)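 Beta-lactamase reporter inhibition, read as CCF4 fluorescence ratio (ex 405, em 460/530 nm) after 2 h at RT. HEK293T UAS-bla cells, 2500/well, were stimulated with 9-cis-RA at 500 or 100 nM final alongside test compound for 18 h at 37 C.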

[5] = biological target: Retinoic acid receptor RXR-alpha (Homo sapiens) (UniProt P19793); experiment: as above; settings: HEK293T RXRa-UAS-bla, beta-lactamase ratio, antagonist mode
How it was run: as §1

[6] = biological target: Thyroid hormone receptor beta (Homo sapiens) (UniProt P10828); experiment: qHTS assay for small molecule antagonists of thyroid hormone receptor beta signaling (AID 588547; active = well fitted inhibition curve with a large enough effect in the signal ratio, with a control signal flat, not every such curve was filed as active; the % refers to the signal ratio;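 note: cells stimulated with 0.4 nM T3 agonist during compound exposure; % is set by controls: 0 for no effect and ±100 for the full control effect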); settings: TR-UAS-bla HEK293, beta-lactamase ratio, antagonist mode, 18 h
How it was run: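 TR-UAS-bla GripTite HEK293 cells in 2% charcoal/dextran FBS medium were preincubated 4 h at 37 C, given compound (0.59 nM to 92 uM) plus 0.4 nM T3 (final) for 18 h, then CCF4 for 2 h at RT; Hill fit gave IC50.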

[7] = biological target: Voltage-gated inwardly rectifying potassium channel KCNH2 (Homo sapiens) (UniProt Q12809); experiment: qHTS Assay for Small Molecule Inhibitors of the Human hERG Channel Activity (AID 588834; active = well fitted inhibition curve with a large enough effect;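 note: top concentration of the series differs between compounds; % is set by controls: 0 for no effect and ±100 for the full control effect; lower thallium flux fluorescence means stronger hERG block; nearly all actives have a fitted effect of over 50% in size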); settings: U2OS BacMam hERG, FluxOR thallium flux fluorescence; series mostly up to 92.2 µM
Chain of Voltage-gated inwardly rectifying potassium channel KCNH2 (Homo sapiens) (Q12809 whole entry, looked up): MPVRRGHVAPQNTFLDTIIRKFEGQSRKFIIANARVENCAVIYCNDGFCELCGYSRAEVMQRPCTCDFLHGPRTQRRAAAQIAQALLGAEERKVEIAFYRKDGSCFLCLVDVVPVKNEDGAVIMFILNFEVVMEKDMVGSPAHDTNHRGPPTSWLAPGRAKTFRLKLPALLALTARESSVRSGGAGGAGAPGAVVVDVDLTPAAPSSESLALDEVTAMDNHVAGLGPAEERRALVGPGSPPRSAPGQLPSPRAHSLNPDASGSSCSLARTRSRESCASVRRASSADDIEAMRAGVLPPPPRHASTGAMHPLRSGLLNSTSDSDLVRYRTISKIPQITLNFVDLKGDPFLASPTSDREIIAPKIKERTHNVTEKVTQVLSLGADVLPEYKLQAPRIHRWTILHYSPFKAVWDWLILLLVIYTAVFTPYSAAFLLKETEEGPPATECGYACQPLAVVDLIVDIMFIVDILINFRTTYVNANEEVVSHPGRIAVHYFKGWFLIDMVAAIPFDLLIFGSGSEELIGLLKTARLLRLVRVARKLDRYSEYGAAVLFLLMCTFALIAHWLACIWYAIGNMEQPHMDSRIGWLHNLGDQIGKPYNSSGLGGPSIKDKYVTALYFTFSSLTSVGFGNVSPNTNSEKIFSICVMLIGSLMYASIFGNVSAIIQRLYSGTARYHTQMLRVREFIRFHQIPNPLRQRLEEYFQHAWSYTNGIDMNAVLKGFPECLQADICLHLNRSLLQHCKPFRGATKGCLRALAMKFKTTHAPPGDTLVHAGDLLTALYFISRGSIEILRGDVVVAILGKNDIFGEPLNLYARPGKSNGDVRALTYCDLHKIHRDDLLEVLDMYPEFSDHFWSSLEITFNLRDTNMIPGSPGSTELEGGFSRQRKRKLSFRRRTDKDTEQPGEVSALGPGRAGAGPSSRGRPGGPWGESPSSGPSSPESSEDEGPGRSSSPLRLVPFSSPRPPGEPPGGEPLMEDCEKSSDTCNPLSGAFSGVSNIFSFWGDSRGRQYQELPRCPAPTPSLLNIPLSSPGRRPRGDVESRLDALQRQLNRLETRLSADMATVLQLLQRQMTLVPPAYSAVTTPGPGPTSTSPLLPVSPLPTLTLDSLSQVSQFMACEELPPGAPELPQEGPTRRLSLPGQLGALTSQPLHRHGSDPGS
How it was run: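 Step 1: BacMam hERG transduction of U2OS, 4 hrs RT. Step 2: overnight 37 °C, plate 2000 cells/well, 4 hr. Step 3: FluxOR load, compound 10 min, stimulate, read fluorescence.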

[8] = qHTS assay for small molecule agonists of the antioxidant response element (ARE) signaling pathway (AID 651741; active = well fitted activation curve with a large enough effect in the signal ratio; the % refers to the signal ratio; note: potency is the fitted concentration of half-maximal effect; for activation: % of control where 0% means no effect); settings: HepG2 ARE-bla reporter, beta-lactamase FRET ratio, 16 h; series mostly up to 96 µM
How it was run: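 Reporter: beta-lactamase under ARE, stably in HepG2. Exposure: 16 h, 37 C, compounds delivered in DMSO by pin tool after 5 h cell preincubation. Readout: FRET substrate fluorescence after 2 h at RT.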

[9] = qHTS assay for small molecule activators of the p53 signaling pathway (AID 651743; active = well fitted activation curve with a large enough effect in the signal ratio, not every such curve was filed as active; the % refers to the signal ratio; note: % of control where 0% means no effect); settings: HCT-116 p53RE-bla, beta-lactamase FRET ratio, 16 h; stronger effect = higher value
How it was run: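 Agonist-mode quantitative HTS in HCT-116 cells carrying a p53-response-element beta-lactamase reporter; 16 h compound treatment at 37 C, then FRET substrate loading for 2 h at room temperature and fluorescence read.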

[10] = qHTS assay for small molecule activators of the nuclear factor-kappa B (NF-kB) signaling pathway (AID 651749; active = well fitted activation curve with a large enough effect in the signal ratio; the % refers to the signal ratio; note: % of control where 0% means no effect); settings: NF-kB-bla ME-180 cells, beta-lactamase FRET ratio, 16 h; stronger effect = higher value
How it was run: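 Human ME-180 cervical cells with an NF-kB-bla construct; compounds added via 23 nL pin transfer, DMSO as vehicle; incubation 16 hr. Reporter activity measured by FRET disruption.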

Row | Structure (SMILES) | max response [1] | outcome [2] | outcome [3] | max response [4] | max response [5] | activity change % (negative = inhibition) [6] | Potency [7] | Potency [8] | activation [9] | activation [10]
1 | CCOCC(=O)O | -7.45% | inactive | inactive | 2.97% | 4.52% (inactive) | 4.7% (inactive) | inactive | inactive | -3.4% (inactive) | 0.266% (inactive)
2 | Cc1cscn1 | -3.55% | inactive | inactive | -2.99% | 3.21% (inactive) | 9.8% (inactive) | inactive | inactive | -1.86% (inactive) | -0.548% (inactive)
3 | CCC(C)=O | -3% | inactive | inactive | -3.56% | 0.0353% (inactive) | -18.3% (inactive) | inactive | inactive | -2.15% (inactive) | -1.44% (inactive)
4 | O=C(O)CNC(=O)c1ccc(CO)o1 | -18.2% | inactive | inactive | 2.84% | -8.36% (inactive) | -8.36% (inactive) | inactive | inactive | -3.47% (inactive) | 0.936% (inactive)
5 | CCOC(C)(C)C | -2.56% | inactive | inactive | -1.08% | 3.08% (inactive) | -6.37% (inactive) | inactive | inactive | -0.539% (inactive) | 0.0467% (inactive)
6 | Nc1cc(Cl)c([N+](=O)[O-])cc1O | -11.8% | inactive | inactive | -8.58% | -8.94% (inactive) | 14.2% (inactive) | inactive | 8.41 µM (active) | -0.259% (inactive) | 0.0071% (inactive)
7 | O=Cc1c(Cl)cccc1Cl | 3.02% | inactive | inactive | -5.87% | -1.18% (inactive) | -16.1% (inactive) | inactive | inactive | -2.41% (inactive) | –
8 | NC(=O)c1ccccc1[N+](=O)[O-] | -9.31% | inactive | inactive | 3.46% | 0.827% (inactive) | 5.01% (inactive) | inactive | inactive | -0.853% (inactive) | -0.661% (inactive)
9 | CCCCCCC=O | -2.47% | inactive | inactive | 9.36% | 7.58% (inactive) | -17.7% (inactive) | inactive | inactive | 0.659% (inactive) | -0.682% (inactive)
10 | CCCCCCCCN | -7.59% | inactive | inactive | 2.38% | 13.9% (inactive) | 5.95% (inactive) | inactive | inactive | -1.65% (inactive) | -1.11% (inactive)
11 | O=C1OC(=O)c2cc([N+](=O)[O-])ccc21 | 18.2% | inactive | inactive | 10.4% | 1.57% (inactive) | 7.82% (inactive) | inactive | inactive | 1.53% (inactive) | -0.857% (inactive)
12 | C=C(C)C(=O)OC | -17.1% | inactive | inactive | -11.6% | -3.12% (inactive) | -1.4% (inactive) | inactive | inactive | -0.845% (inactive) | -2.84% (inactive)
13 | Cc1cc(C(=O)O)ccc1[N+](=O)[O-] | -3.52% | inactive | inactive | -3.81% | 36.9% (inactive) | 7.48% (inactive) | inactive | inactive | -0.415% (inactive) | –
14 | CN(C)CCCCl | -11.7% | inactive | inactive | -4.19% | -2.2% (inactive) | 10.5% (inactive) | inactive | inactive | -1.08% (inactive) | 0.444% (inactive)
15 | Cc1ccc(C(C)(C)C)cc1 | -4.76% | inactive | inactive | -11.6% | 4.12% (inactive) | 14% (inactive) | inactive | inactive | -7.08% (inactive) | –
16 | CCCCC/C=C/C=C/C=O | -6.95% and 20% | inactive | inactive | -1.35% and -13.3% | 1.5% (inactive) and -3.35% (inactive) | 6.77% (inactive) and -0.205% (inactive) | inactive | 48.6 µM (active) | -11.3% (inactive) | -1.4% (inactive) and -2.02% (inactive)
17 | NS(=O)(=O)O | 0.843% | inactive | inactive | 1.78% | 17% (inactive) | -4.41% (inactive) | inactive | inactive | -0.9% (inactive) | –
18 | COCCOC(=O)c1ccccc1C(=O)OCCOC | -5.12% | inactive | inactive | -3.43% | 23.2% (inactive) | 7.4% (inactive) | inactive | inactive | -1.05% (inactive) | 0.152% (inactive)
19 | CC(=O)Nc1ccc(C)cc1 | -6.19% | inactive | inactive | -3.72% | 5.73% (inactive) | 8.42% (inactive) | inactive | inactive | -3.2% (inactive) | 1.33% (inactive)
20 | CC(C)N(C)C | -10.9% | inactive | inactive | -0.298% | 11.2% (inactive) | -6.45% (inactive) | inactive | inactive | -1.2% (inactive) | -1.35% (inactive)
21 | O=C1CCC(=O)O1 | 8.02% | inactive | inactive | -8.25% | -2.46% (inactive) | -21.6% (inactive) | inactive | inactive | 0.572% (inactive) | –
22 | Cc1ccc2ncccc2c1 | -4.8% | inactive | inactive | -2.62% | 2.87% (inactive) | 1.73% (inactive) | inactive | inactive | -3.29% (inactive) | -1.62% (inactive)
